# Screens: PubChem BioAssay, National Center for Advancing Translational Sciences (NCATS)
# In the library only some 2.4% were active in any assay of this set; here they are far more common.
# POLK inh: DNA polymerase kappa (human) inhibition | purified Pol kappa, fluorescent DNA synthesis assay, 10 min | Potency, µM (series often up to 107 µM), inactives show top-dose activity, negative = inhibition, hits mostly inhibitors | 400,000 tested, 0.53% active; further: on the % scale 0 is the no-effect control and ±100 the full control effect
#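 Inhibition of 10 nM Pol kappa is measured by a fluorescent read-out at 0 and 10 min following addition of 50 nM substrate (final), with a 15-min room-temperature compound preincubation.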
# Tb PGK inh: inhibitors of T. brucei phosphoglycerate kinase; P07378; AID 602233; Potency, µM (top dose mostly 57.5 µM), inactives show top-dose activity change, negative = inhibition, hits mostly inhibitors; PGK/GAPDH coupled, Kinase-Glo luminescence, 60 min; 380,000 tested, 0.043% active; further: on the % scale 0 is the no-effect control and ±100 the full control effect; nearly all actives have a fitted effect of over 60% in size
#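 Luminescent ATP detection (Kinase-Glo Plus) follows a 60-minute room-temperature incubation, with wells lacking PGK as controls. Buffer: 100 mM TEA (pH 7.6), 5 mM MgCl2, 0.01% Tween-20. Coupling enzyme GAPDH (100 nM final) supplies unstable 1,3-BPG in-well.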
# FEN1 inhibitor: human FEN1 inhibition | P39748 | Recombinant FEN1 flap cleavage, fluorescence, 15 min | Potency, µM (highest dose often 114 µM), without a hit: at the highest dose activity change, negative = inhibition, usual class: inhibitors | 390,000 tested, 0.35% active; further: on the % scale 0 is the no-effect control and ±100 the full control effect; nearly all actives have a fitted effect of over 65% in size
# Target sequence (P39748 whole entry, looked up): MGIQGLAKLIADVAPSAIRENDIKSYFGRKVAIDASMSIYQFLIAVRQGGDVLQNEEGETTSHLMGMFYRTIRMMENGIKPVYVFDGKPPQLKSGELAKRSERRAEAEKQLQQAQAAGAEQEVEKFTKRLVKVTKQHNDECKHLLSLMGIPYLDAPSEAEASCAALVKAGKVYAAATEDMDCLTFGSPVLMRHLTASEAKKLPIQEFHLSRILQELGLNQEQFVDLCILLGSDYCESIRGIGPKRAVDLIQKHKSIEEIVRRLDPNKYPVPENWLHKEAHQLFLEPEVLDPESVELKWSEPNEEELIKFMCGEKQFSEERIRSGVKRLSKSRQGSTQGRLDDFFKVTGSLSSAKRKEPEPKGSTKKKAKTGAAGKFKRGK
#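 Enzyme 10 nM, 15 min RT preincubation with compound; start with substrate 50 nM final; reads at 0 and 15 min; qHTS titration, four-parameter Hill fit.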
# POLI inh: inhibitors of human DNA polymerase iota; Pol iota fluorescent replication assay, 10 min; Potency, µM (doses to about 115 µM), for the others: at the top dose activity, negative = inhibition, hits mostly inhibitors; 390,000 tested, 1% active
#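 Pol iota at 10 nM preincubated 15 min with compounds at room temperature; reaction started with fluorescent substrate, 50 nM final. Fluorescence read kinetically at 0 and 10 min; buffer-only wells as negative control.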
# Pol eta inh: blocks human DNA polymerase eta activity; Q9Y253; recombinant Pol eta, fluorescent DNA replication assay; 390,000 tested, 1.2% active; Potency, µM (highest dose often 114 µM), for the others: top-dose activity change, negative = inhibition, usual class: inhibitors; further: on the % scale 0 is the no-effect control and ±100 the full control effect
#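 Pol eta at 10 nM preincubated with compounds 15 min at room temperature; reaction started with fluorescent substrate (50 nM final) and read kinetically at 0 and 10 min.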
# Pol beta inh: inhibitors of human DNA polymerase beta; P06746; Pol beta primer extension/strand displacement, fluorescence kinetic; Potency, µM (doses to about 114 µM), without a hit: at the top dose activity change, negative = inhibition, hits mostly inhibitors; 340,000 tested, 1.3% active; AID 485314; further: on the % scale 0 is the no-effect control and ±100 the full control effect
#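 Curves were derived by four-parameter Hill fits of normalized qHTS data. The kinetic fluorescent primer-extension read was taken at 0 and 10 min after 50 nM substrate, following a 15 min room-temperature preincubation of 10 nM enzyme with compounds.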
# * hit, by the source's call; i = inactive; ? = inconclusive; nt = no result given; [ ] = remark or other dose. The call rests on the fitted dose curve; in most records, active means well fitted curve in the direction sought with a large enough effect; inconclusive means small, poorly fitted or top-dose-only effect, or another doubt; inactive means no such curve, though single readings can be large; an effect the other way counts as inactive or inconclusive. Potency means the concentration at half of the fitted maximal effect.
SMILES,POLK inh,Tb PGK inh,FEN1 inhibitor,POLI inh,Pol eta inh,Pol beta inh
Cc1ccnc(NS(=O)(=O)c2ccc(N3C(=O)c4c(Cl)c(Cl)c(Cl)c(Cl)c4C3=O)cc2)n1,-12%,4%,4%,92%,79µM*,1%
Nc1cc(=O)[nH]c(=S)[nH]1,-2%,nt,-15%,9%,nt,nt
O=C(O)/C=C/c1ccc(S(=O)(=O)NCc2ccco2)cc1,-23%,-12%,-9%,-22%,35µM*,-29%
CCCNC(=O)Cn1c(SCc2ccccc2C)nc2ccncc21,-9%,nt,-8%,25%,nt,nt
CCOC(=O)c1sc(NC(=O)C2CCCO2)c(C(=O)OCC)c1C (configuration not stated),nt,nt,nt,nt,nt,14µM*
Oc1ccc(N2CCN(C(c3ccc(Cl)cc3)c3nnnn3Cc3ccc(F)cc3)CC2)cc1 (configuration not stated),-9%,nt,-16%,30%,nt,nt
COc1ccc(-c2cc(=O)c3cc(OC)ccc3[nH]2)cc1,4%,-10%,-19%,35µM*,1%,14%
CC1(c2ccccc2)CC(C)(C)N(C(=O)c2cccc(Cl)c2)c2ccccc21 (configuration not stated),?,i,-15%,?,-25%,-1%
COc1ccccc1NC(=O)CSc1sc2c(O)cc(=O)[nH]c2c1C#N,50µM*,-13%,50µM*,2.8µM*,20µM*,0.56µM*
CCS(=O)(=O)c1ccc2oc(Nc3cccc(OC)c3)nc2c1,-5%,0%,2%,-10%,-12%,35µM*
CN(C)c1ccc(N=Cc2cccc3ccccc23)cc1,-26%,nt,-2%,15%,nt,nt
O=C(Cn1cc(SCc2ccc(F)cc2)c2ccccc21)N1CCCCC1,-15%,9%,2%,5%,-16%,-3%
CCOC(=O)C1CCN(C(=O)COC(=O)c2cc([N+](=O)[O-])ccc2N2CCOCC2)CC1,-2%,-3%,4%,26%,-13%,nt
O=c1c(S(=O)(=O)c2ccccc2)cn(Cc2ccc(F)cc2)c2cc(N3CCCCC3)c(F)cc12,-9%,-3%,8%,8%,-15%,-9%
Cc1ccc(S(=O)(=O)Oc2cccc(/C=N/Nc3ccc(C(=O)O)cc3)c2)cc1,5%,-9%,-23%,1%,79µM*,-9%
O=c1cc(CSc2ccc(Cl)cc2)[nH]c2[nH]n(-c3ccccc3)c(=O)c12,?,-3%,10%,?,-16%,40µM*
CC(=O)c1ccc2c(c1)C1C=CCC1C(c1ccncc1)N2 (configuration not stated),-13%,-1%,-18%,32µM*,?,?
O=C(Nc1ccc(Br)cc1Cl)c1cnn2c1NC(=C1CC1)C=C2C(F)F,9%,nt,0%,1%,nt,nt
Cc1ccc2oc(-c3cc(NC(=O)c4ccco4)ccc3Cl)nc2c1,?,-1%,79µM*,?,-14%,-11%
COc1ccc(/C=C/C(=O)c2c(O)c(OC)c3occc3c2OC)cc1OC,9%,nt,2%,-11%,nt,nt
COc1ccc2[nH]c(C(O)C(O)c3nc4c(OC)c(OC)ccc4[nH]3)nc2c1OC (configuration not stated),-20%,nt,?,111%,nt,nt
CCc1nc2ccc(C(=O)N(CC)CC(=O)Nc3c(F)cccc3F)cc2nc1CC,-45%,0%,0%,?,35µM*,nt
FC(F)(F)c1cc(-c2ccco2)nc(NCc2ccco2)n1,?,4%,?,?,50µM*,?
O[N+]1=CC=CCC1=S.On1ccccc1=S.[Zn],-4%[60.1 µM],nt,nt,nt,nt,nt
COc1ccccc1OCCOc1ccc(/C=C2/C(=N)N3OC(C)=CC3=NC2=O)cc1OC,-18%,-5%,-8%,4%,4µM*,4%
